TGFb SMAD3 inh: qHTS for Inhibitors of TGF-b; HepG2 CAGA-GFP TGF-b/SMAD3 reporter, GFP fluorescence, 18 h; TGF-beta stimulated, 500 pg/mL final; Potency, µM (highest dose often 46.1 µM), without a hit: at the top dose activity, negative = inhibition, hits mostly inhibitors; 410,000 compounds, 1.2% hits; AID 588855, 2011; further: on the % scale 0 is the no-effect control and ±100 the full control effect; nearly all actives have a fitted effect of over 65% in size
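GFP signal (ex488/em500-530) from TGF-beta-stimulated HEPG2 CAGA-GFP cells, 500 pg/mL final, 18 h at 37 degrees C in DMEM plus 1% FBS, normalized to unstimulated and DMSO-stimulated controls.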
HT1080 IDH1KD tx: qHTS for induction of synthetic lethality in tumor cells producing 2HG: qHTS for the HT-1080-IDH1KD cell line; HT-1080 IDH1 knockdown viability, ATP luminescence, 48 h; 360,000 compounds, 2% hits; Potency, µM (series often up to 46.1 µM), for inactives: at the top dose activity, negative = toxicity, most hits filed as cytotoxic;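 further: 0% = DMSO wells and -100% = cell-free medium wells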
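Cytotoxicity counter-line: IDH1KD HT-1080, 48 h, CellTiter-Glo. Curves classed by r2, magnitude and activity.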
HT1080NT lethal: qHTS for induction of synthetic lethality in tumor cells producing 2HG: qHTS for the HT-1080-NT fibrosarcoma cell line; HT-1080-NT fibrosarcoma viability, CellTiter-Glo ATP luminescence, 48 h; Potency, µM (titrated, usually from 46.1 µM), for inactives: at the top dose activity, negative = less viability, usual class: cytotoxic; 360,000 compounds, 1.6% hits;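 further: NT is the 2HG producing partner of a matched IDH1 knockdown line; 0% = DMSO-treated cells and -100% = media-only wells without cells; nearly all actives have a fitted effect of over 55% in size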
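Read-out is CellTiter-Glo luminescence after 10 minutes at room temperature, following 48 hours' compound treatment of HT-1080-NT cells (750 cells/well, RPMI, 5% FBS, 37 degrees C).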
ATXN2 expr inh: Primary qHTS for Inhibitors of ATXN expression | 360,000 compounds, 0.72% hits | Potency, µM (highest dose often 57 µM), for inactives: at the top dose activity change, negative = inhibition, actives largely listed as inhibitors | HEK-293 ATXN2-luciferase reporter, luminescence, 24 h; further: on the % scale 0 is the no-effect control and ±100 the full control effect; nearly all actives have a fitted effect of over 55% in size
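qHTS (up to 57 uM final) was run with 24 h compound exposure of reporter cells at 37 °C. Each well was multiplexed: SteadyGlo luminescence measured ATXN2-luciferase expression after a fluorogenic Gly-Phe-AFC viability readout (25 uM final).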
ATXN viability: Viability Counterscreen for Primary qHTS for Inhibitors of ATXN expression. S2 cells (HEK-293 line with an ATXN2-luciferase reporter) viability, CellTiter-Fluor protease fluorescence, 24 h. Potency, µM (highest dose often 56.7 µM), most hits filed as cytotoxic. 400,000 compounds, 0.49% hits. AID 651635, 2014; further: nearly all actives have a fitted effect of over 40% in size
HepG2 tox: qHTS for Inhibitors of TGF-b: Cytotox Counterscreen | HepG2 CAGA-GFP viability, ATP luminescence, 18 h | Potency, µM (series often up to 46.1 µM), for inactives: at the highest dose activity change, negative = cytotoxicity, most hits filed as cytotoxic | 410,000 compounds, 0.76% hits | AID 588856, 2011
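CellTiter-Glo luminescence gave cytotoxicity after 18 hours at 37 degrees C. The cells were HepG2 CAGA-GFP in 1% FBS DMEM, stimulated with 500 pg/mL TGF-beta after compound addition. %Activity was normalised to no-cell wells (complete cell-killing) and DMSO (no toxicity), and curves were fitted and classified.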
Starred values were filed as active, the others as inactive; i = inactive; ? = inconclusive; / = not tested or not shown; ! = not confirmed by another sample; [ ] = dose if it differs, or a comment. Compounds with a hit are over-represented: about 3.8% of the library has one in this group of screens. The call rests on the fitted dose curve; in most records, active means well fitted curve in the direction sought with a large enough effect; inconclusive means small, poorly fitted or top-dose-only effect, or another doubt; inactive means no such curve, though single readings can be large; an effect the other way counts as inactive or inconclusive. Potency means the concentration at half of the fitted maximal effect.

SMILES | TGFb SMAD3 inh | HT1080 IDH1KD tx | HT1080NT lethal | ATXN2 expr inh | ATXN viability | HepG2 tox
C=CCO[C@@H](Cn1ccnc1)c1ccc(Cl)cc1Cl | / | / | / | / | i | /
CCOC(=O)[C@]12Cc3cc(Cl)ccc3[C@H]1N(C1CCCCC1)C(=O)c1cc(OC)ccc12 | / | 1.8µM* | 2.3µM* | 2.2µM* | 2µM* | /
C[n+]1c2cc(N)ccc2cc2ccc(N)cc21 | -100% | 2.3µM* | 2.3µM* | 3.2µM* | / | -28%
CC(C)c1ccc(NC(=O)Nc2nc(C(N)CCc3ccccc3)cs2)cc1 (stereo not given) | ? | 13µM* | ? | 28µM* | 28µM* | 7.9µM*
CC(C)(O)/C=C/C(=O)C(C)(O)C1C(O)CC2(C)C3CC=C4C(C=C(O)C(=O)C4(C)C)C3(C)C(=O)CC12C (stereo not given) | ? | 0.15µM* | 0.65µM* | ? | 2.4µM* | -57%
COc1cccc(CN2CCc3nc(N4CCN(c5ncccn5)CC4)ncc3C2)c1 | ? | / | / | ? | ? | -23%
O=C(COc1ccc(Cl)cc1)N(c1ccccc1Cl)C1CN2CCC1CC2 (stereo not given) | ? | 16µM* | ? | -24% | i | -20%
O=C1NCN(c2ccccc2)C12CCNCC2 | 3% | 6% | -3% | -9% | i | 11%
C[C@H](CO)N1C[C@H](C)[C@@H](CN(C)Cc2ccc(-c3ccccc3)cc2)Oc2c(NC(=O)c3ccncc3)cccc2C1=O | ? | -22% | ? | ? | ? | -3%
CCCCC[C@@H](O)C1C(=O)OC(C)[C@H](O)/C=C/C=C/C=C/C=C/C=C(\C)C(O)C(O)C(O)C[C@H](O)C[C@H](O)C[C@H](O)C[C@H](O)C[C@@H]1O (stereo not given in full) | / | / | / | / | i | /
CCOC(=O)[C@]12Cc3c(cc(OC)c(OC)c3OC)[C@H]1N(C1CCCCC1)C(=O)c1ccccc12 | / | 2.9µM* | 3.3µM* | 6.3µM* | 8.9µM* | /
CC(C)n1c(/C=C/[C@H](O)C[C@H](O)CC(=O)O)c(-c2ccc(F)cc2)c2ccccc21 | 35% | 9.2µM* | 8.2µM* | / | i | -5%
Cc1oc(-c2ccccc2Cl)nc1CN1C(=O)CN=C(c2ccccc2)c2cc(Cl)ccc21 | -1% | / | / | ? | / | 5%
COc1cc(/C=C/c2nc3ccccc3c(=O)n2-c2ccc(O)cc2)ccc1O | ? | 18µM* | 16µM* | 47% | i | -111%
CCOC(=O)c1cc(-c2ccccc2)n(CCCC(=O)Nc2ccc(C)c(C)c2)c1C | ? | / | / | / | / | -24%
CCOc1cc(CNCCc2c[nH]c3ccccc23)cc(Cl)c1OC | 16µM* | 21µM* | 18µM* | ? | ? | -94%
O=C1NC(=O)C2(Cc3ccccc3N3CCOCC32)C(=O)N1c1ccccc1 (stereo not given) | -9% | 18µM* | ? | -19% | i | 13%
N[C@@H](Cc1ccc(Oc2cc(I)c(O)c(I)c2)c(I)c1)C(=O)O | / | / | / | 3% | i | /
COc1ccc(-n2c(/C=C/c3ccc(O)c(O)c3)nc3ccccc3c2=O)cc1 | ? | -9% | -11% | / | / | -39%
Oc1ccc(O)c2c1C1(Cl)C(Cl)=C(Cl)C2(Cl)C1(Cl)Cl | ? | 23µM* | ? | ? | ? | i
CC(C)(C)OC(=O)NCc1ccc(CNC(=O)c2[nH]cnc2C(=O)Nc2ccccc2F)cc1 | -19% | -27% | -18% | ? | ? | -36%
CN(C)c1ccccc1 | -13% | -5% | 11% | / | i | -20%
O=C(Cc1c(O)c2ccccc2oc1=O)c1ccc(F)cc1 | -10% | 20% | 19% | 17% | ? | 1%
Cc1ccc(C(=O)N[C@@H](C)CN2C3=NC[C@@H](Cc4ccccc4)N3C[C@H]2Cc2ccc(O)cc2)cc1Br | ? | ? | ? | ? | 25µM* | -103%
C=C(C=O)C[C@@H]1C[C@H](O)C2OC3C[C@]4(C)OC5/C=C\CC6OC7C(CC=CCC6OC5CCCC4OC3CC2O1)OC1CC2OC3CC(=O)OC3C[C@@H](C)C[C@@]2(C)OC1C[C@@H]7C (stereo not given in full) | ? | / | 8.2µM* | 1.6µM* | 1.8µM* | /
SMILES | TGFb SMAD3 inh | HT1080 IDH1KD tx | HT1080NT lethal | ATXN2 expr inh | ATXN viability | HepG2 tox
COc1ccc(NC(=O)Cn2c(=O)oc3cc(S(=O)(=O)NCc4ccccc4)ccc32)c(OC)c1 | 0% | / | / | / | / | -32%
Cc1cccc(N2C(=O)NC(=O)/C(=C/c3ccc([N+](=O)[O-])o3)C2=O)c1 | 0% | -5% | -1% | -4% | i | -30%
CCOC(=O)Cn1cc(C=C2C(=O)N(C)C(=O)N(C)C2=O)c2ccccc21 | 7.1µM* | 6% | 7% | 0% | i | -42%
[Hg+][c]1ccccc1 | 0.32µM* | / | / | / | / | 0.56µM*
CCN1C[C@]2(OC(=O)c3ccccc3NC(C)=O)CC[C@H](OC)[C@@]34[C@H]5CC6[C@@H](OC)C[C@](O)(C(C[C@@H]23)[C@@H]14)[C@@]5(O)[C@@H]6OC | / | / | / | 4% | / | /
ClCCN(CCCl)c1ccc(C=Nc2ccncc2)cc1 | 11% | / | / | / | / | -7%
NNc1ccccc1 | / | / | / | 9% | i | /
CCOC(=O)[C@]12Cc3ccc(C)cc3[C@H]1N(C1CCCCC1)C(=O)c1cc(OC)ccc12 | / | 3.3µM* | 4.1µM* | 4µM* | 4.5µM* | /
O=C(Cn1c(=O)oc2cc(S(=O)(=O)N3CCCCC3)ccc21)NCc1ccc(Cl)cc1 | ? | / | / | ? | ? | -48%
Cn1c(O)c(C=Nc2ccccc2)c(=O)n(C)c1=O | 5% | -7% | 2% | -23% | i | -15%
Cc1ccc(S(=O)(=O)c2nc(-c3ccccc3Cl)oc2N(C)C2CCN(C)CC2)cc1 | ? | ? | ? | -33% | ? | 11µM*
C[C@@H]1O[C@@H](O[C@@H]2C=C3CC[C@@H]4[C@@H](CC[C@]5(C)[C@H](c6ccc(=O)oc6)CC[C@@]45O)[C@@]3(C)CC2)[C@H](O)[C@H](O)[C@H]1O | 0.32µM* | / | / | 0.019µM* | / | -61%
CCCCCCC(C)(C)c1ccc([C@@H]2C[C@H](O)CC[C@H]2CCCO)c(O)c1 | 13µM* | 4.6µM* | 2.6µM* | 14µM* | 10µM* | 10µM*!
O=c1[nH]c2ccccc2n1C1CCN(C(c2cccc3ccccc23)c2nnnn2-c2ccc3c(c2)OCCO3)CC1 (stereo not given) | ? | ? | ? | -22% | ? | -13%
OC1(c2ccc(Cl)cc2)CCN(Cc2c[nH]c3ccccc23)CC1 | ? | 18µM* | 18µM* | ? | i | -38%
CNc1ccc2nc3ccccc3[n+](C)c2c1 | -8% | 15µM* | 21µM* | / | 10µM* | -1%
COC[C@H]1OC(=O)c2coc3c2[C@@]1(C)C1=C(C3=O)[C@@H]2CCC(=O)[C@@]2(C)C[C@H]1OC(C)=O | ? | 23µM* | ? | -23% | i | -28%

High-throughput results deposited in PubChem BioAssay by National Center for Advancing Translational Sciences (NCATS).
